# The whole screen tested about 360,000 compounds, of which about 290 (0.081%) were called active. The call rests on the fitted dose curve; in most records, active means well fitted activation curve with a large enough effect; inconclusive means small, poorly fitted or top-dose-only effect; inactive means no such curve, though single readings can be large or run the other way. Shown is part of a subset that was picked to be rich in actives. Entries that show only a call come without a potency.
# Molecular target: Rap guanine nucleotide exchange factor 4 (Homo sapiens) (UniProt Q8WZA2)
# Sequence (Q8WZA2 whole entry, looked up): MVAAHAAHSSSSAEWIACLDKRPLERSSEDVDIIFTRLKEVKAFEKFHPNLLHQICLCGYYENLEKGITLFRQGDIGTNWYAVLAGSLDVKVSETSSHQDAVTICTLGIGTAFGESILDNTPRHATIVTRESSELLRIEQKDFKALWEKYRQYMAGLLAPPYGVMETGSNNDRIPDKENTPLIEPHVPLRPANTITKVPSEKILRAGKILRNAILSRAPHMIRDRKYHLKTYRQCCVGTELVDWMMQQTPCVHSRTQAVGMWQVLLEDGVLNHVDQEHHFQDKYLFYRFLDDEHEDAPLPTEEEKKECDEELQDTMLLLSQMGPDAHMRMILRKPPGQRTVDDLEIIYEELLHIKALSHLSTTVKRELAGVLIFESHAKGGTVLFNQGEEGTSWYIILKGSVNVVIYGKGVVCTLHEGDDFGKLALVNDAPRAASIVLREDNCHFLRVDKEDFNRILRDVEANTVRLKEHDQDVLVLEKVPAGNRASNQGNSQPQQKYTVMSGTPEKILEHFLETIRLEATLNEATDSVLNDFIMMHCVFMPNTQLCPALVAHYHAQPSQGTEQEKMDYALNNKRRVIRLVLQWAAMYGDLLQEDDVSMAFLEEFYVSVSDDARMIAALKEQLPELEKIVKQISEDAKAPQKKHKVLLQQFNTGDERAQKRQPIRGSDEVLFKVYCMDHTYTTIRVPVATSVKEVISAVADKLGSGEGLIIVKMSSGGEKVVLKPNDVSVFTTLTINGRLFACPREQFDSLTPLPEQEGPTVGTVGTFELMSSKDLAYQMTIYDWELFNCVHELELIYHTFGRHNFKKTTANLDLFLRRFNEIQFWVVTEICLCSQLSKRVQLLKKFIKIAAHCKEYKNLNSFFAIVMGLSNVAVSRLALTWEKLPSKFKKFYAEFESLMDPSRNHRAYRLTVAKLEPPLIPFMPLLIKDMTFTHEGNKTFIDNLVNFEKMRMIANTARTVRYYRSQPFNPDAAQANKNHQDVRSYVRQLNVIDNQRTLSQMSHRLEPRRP
# Experiment: qHTS for Agonist of cAMP-regulated guanine nucleotide exchange factor 4 (EPAC2): primary screen; further: nearly all actives have a fitted effect of over 50% in size
# Conditions: biochemical qHTS; Potency: EPAC2 activation; series mostly up to 154 µM
# Source text: In multi-cellular eukaryotic organisms, the effects of cAMP are transduced by two ubiquitously-expressed intracellular cAMP receptors, the classic protein kinase A/cAMP-dependent protein kinase (PKA/cAPK) and the more recently discovered exchange protein directly activated by cAMP/cAMP-regulated guanine nucleotide exchange factor (EPAC/cAMP-GEF). Both PKA and EPAC are ubiquitously expressed in all tissues, and an increase in intracellular cAMP levels will lead to the activation of both PKA and EPAC. Therefore, careful dissections of the individual role and relative contribution of EPAC and PKA within the overall cAMP signaling in various model systems are critical for further elucidating the mechanism of cAMP signaling. To date no EPAC-specific antagonists and agonist, as well as isoform-specific agonists have been reported, and developing EPAC-specific pharmacological probes to determine the physiological functions that EPAC play in the overall cAMP-mediated signaling remains a major challenge within the research field. Furthermore, identified regulators of EPAC may lead to new mechanism-based therapeutic strategies specifically targeting the EPAC / cAMP-signaling components as EPAC has been implicated to play important roles in major human pathological conditions such as diabetes, heart disease, and cancer.
# This qHTS will be used to screen the Molecular Libraries Small Molecule Repository (MLSMR) as a concentration-titration series using the NCGC unique quantitative screening (qHTS) platform to find activators for EPAC2. In addition, this assay will also be used as a counterscreen for the EPAC1 qHTS. This fluorescent based assay is developed and validated for EPAC2 that measures exchange using EPAC effector Rap1 complex with BODIPY-GDP, a GDP analog with a tethered fluorophores. Activators are identified by monitoring the change in fluorescence signal as the exchanged free BODIPY-GDP has a reduced fluorescence compared to Rap1-bound BODIPY-GDP. […] in signal (activation) is the desired outcome for the EPAC2 agonist while no activity in this assay is desired for the EPAC1 agonist counterscreen.
# [1] de Rooij, J., Zwartkruis, F. J., Verheijen, M. H., Cool, R. H., Nijman, S. M., Wittinghofer, A., and Bos, J.L. (1998) Nature 396, 474-477
# [2] Kawasaki, H., Springett, G. M., Mochizuki, N., Toki, S., Nakaya, M., Matsuda, M., Housman, D. E., and Graybiel, A. M. (1998) Science 282, 2275-2279
# NIH Chemical Genomics Center [NCGC]
# NIH Molecular Libraries Probe Centers Network [MLPCN]
# Assay Submitter (PI): Xiaodong Cheng, The University of Texas, Medical Branch
# Briefly, three uL of reagents (100 nM EPAC2, 250 nM RAP1B-BODIPY-GDP, 50 uM GDP) were dispensed into a 1536-well Greiner black solid-bottom medium binding assay plate. Controls and test compounds (23 nL) were transferred to the plate via a Kalypsys pin tool equipped with a 1536-pin array. The plates were centrifuged at 1,000 rpm for 15 seconds followed by 5 minute incubation at room temperature. The assay plates were read at 5 minute intervals for 30 minutes in the ViewLux plate reader using 480nm excitation and 540nm emission filters. The results were normalized to the agonist positive control of 6.5 mM cAMP.
# Potency means the concentration at half of the fitted maximal effect.
Compound,Potency,activation
Cc1cc(-c2ccccc2)n2nc(C)c(-c3ccccc3)c2n1,inactive,–
Cc1cc2c(cc1C)NC(c1ccccn1)C1=C(CC(C)(C)CC1=O)N2 (centres undefined),–,"0% [at 15.6 µM, 100% = 6.5 mM cAMP response] (inactive)"
CCCC(=O)NC(=S)Nc1ccc(CN2CCOCC2)cc1,inactive,–
CC(C(=O)NC1CCCC1)N(c1ccc(Oc2ccccc2)cc1)S(C)(=O)=O (centres undefined),inactive,–
COc1cccc(NC(=O)CSc2nnc(Cc3ccc(OC)c(OC)c3)o2)c1,inactive,–
CCCNC(=S)NC1CC2CCCC(C1)N2CC(C)C (centres undefined),inactive,–
O=C(O)CCCCCCCCc1cn(CN2C(=O)c3ccccc3C2=O)nn1,inactive,–
O=C(CNC(c1ccccc1)c1ccccc1)Nc1ccc(F)cc1,inactive,–
CCC1C(C#N)=C(SC)NC2=C1C(=O)CC(C)(C)C2 (centres undefined),inactive,–
COc1ccc(NS(=O)(=O)c2cc(NC(=O)CC(=O)c3ccc([N+](=O)[O-])cc3)ccc2C)cc1,inactive,–
COCC1CCN(C(=O)C2CCC(=O)N(CC3CCCCC3)C2)CC1 (centres undefined),inactive,–
CCc1cc2c(=O)c(-c3ccon3)c(N)oc2cc1OC,inactive,–
Cc1nn(C(C)C(=O)NCCC2=CCCCC2)c(=O)c2nn(-c3ccccc3)c(C)c12 (centres undefined),inactive,–
CCOC(=O)NC(C(F)(F)F)(C(F)(F)F)P(=O)(c1ccccc1)c1ccccc1,inactive,–
CN(C)C(=O)c1nc2ccc(Cl)cn2c1CNCc1cccc(OC(F)(F)F)c1,inactive,–
CCN(CC)CCn1c(N)c(S(=O)(=O)c2ccccc2)c2nc3ccccc3nc21,inactive,–
COC(=O)Cc1csc(/N=C/c2c(O)n(-c3cccc(C(F)(F)F)c3)c(=O)c3ccccc23)n1,inactive,–
CCOC(=O)/C(C#N)=C\c1c(C)cc(C)c(COC(C)=O)c1C,inactive,–
COc1ccc(-c2onc3ccc(C(C)=O)cc23)cc1,50.1 µM (active),–
N#CCCn1cnc2ccccc21,inactive,–
CC(=O)[C@@]12O[C@@H]1C[C@H]1[C@@H]3CC[C@H]4C[C@@H](O)CC[C@]4(C)[C@H]3CC[C@@]12C,inactive,–
COCc1cc(C(C)=O)ccc1OC,inactive,–

Compound,Potency,activation
O=C(Nc1ccccc1)Oc1cccc2cccnc12,inactive,–
Cc1ccc(N=C2SCCCN2C(=O)c2cccc(N3C(=O)CCC3=O)c2)cc1Cl,inactive,–
COc1ccc(NC(=O)C(=O)NCC(c2ccco2)N2CCc3ccccc3C2)cc1 (centres undefined),inactive,–
Cc1cc(C)c(S(=O)(=O)N2C=CC(C(F)(F)F)=NCC2)c(C)c1,inactive,–
COC(=O)[C@]12CCCCC=C1N(Cc1ccco1)C(=O)[C@H](CC(=O)NCCCCc1ccccc1)C2,inactive,–
CCc1nccn1CCC(=O)N1CCCC(N2CCN(c3ccccc3F)CC2)C1 (centres undefined),inactive,–
CC1Cc2ccccc2N1S(=O)(=O)c1c(N)n(C)c(=O)n(C)c1=O (centres undefined),inactive,–
CCOc1ccccc1Nc1nnc(SCC(=O)NCC2CCCO2)s1 (centres undefined),inactive,–
COc1ccc(-c2nnc(SCC(=O)Nc3cccnc3Cl)n2C)cc1,inactive,–
CCCn1c(C)cc(/C=C(\C#N)C(=O)OCC(=O)N(C)c2c(N)n(Cc3ccccc3)c(=O)[nH]c2=O)c1C,inactive,–
COc1ccc(S(=O)(=O)N2CCCC(C(=O)Nc3ccc(NC(=O)c4ccccn4)cc3)C2)cc1 (centres undefined),inactive,–
Cc1nnc(N(Cc2ccco2)C(=O)c2ccno2)s1,inactive,–
COc1ccc2c(CC(=O)OCC(=O)NC(N)=O)coc2c1,inactive,–
CCOC(=O)/C(C#N)=C/c1ccc(N2CCN(Cc3ccccc3)CC2)cc1,89.1 µM (active),–
Cn1ncc(N2CCN(S(=O)(=O)c3ccc(Br)cc3)CC2)c(Cl)c1=O,inactive,–
CC1=C(C(=O)N(C(C)C)C(C)C)CC(CC(=O)NCC2CCCCC2)C(=O)N1Cc1ccccc1 (centres undefined),inactive,–
CC(Sc1ccccc1F)C(=O)Nc1cccc(S(=O)(=O)N2CCOCC2)c1 (centres undefined),inactive,–
CSCCC(NC(N)=O)C(=O)N(C)CC(=O)Nc1ccc(C)cc1 (centres undefined),inactive,–
CCN(CC)c1ccc2oc(=O)c(C)nc2c1,100 µM (active),–
CCc1ccccc1N(CC(=O)NCC1CCCO1)C(=O)CCC(=O)Nc1nccs1 (centres undefined),inactive,–
Cc1ccc(SCC(=O)c2cc(C)c(OC(=S)N(C)C)c(C)c2)cc1,inactive,–
O=C(O)CCCn1c(=O)c2cccn2c2ccc(F)cc21,inactive,–

Compound,Potency,activation
COc1ccc(/C=C(\C#N)C(=O)ONC2=NCCCCC2)cc1,inactive,–
Cc1ccc(C2(C(F)(F)F)N=C3Sc4cc(C)cc(C)c4N3C(=O)N2)cc1 (centres undefined),inactive,–
C[C@@H](C(=O)N1CCNCC1)n1cc(CCC(=O)O)nn1,inactive,–
COc1ccc(S(=O)(=O)NCC(c2ccco2)N2CCOCC2)cc1 (centres undefined),inactive,–
COc1ccc(-c2ocnc2C(=O)Nc2ccc3c(c2)CCC3)cc1,inactive,–
CC(C)(C)OC(=O)NC(Cc1ccccc1)C(=O)NC(CSC1CCCCO1)C(=O)NN (centres undefined),inactive,–
CC(=O)c1nc(N2C(=O)C3CC=C(C)CC3C2=O)sc1C (centres undefined),inactive,–
COCc1cc(C)nc2sc(C(=O)NC3CCCCC3)c(N)c12,inactive,–
CCN(CC)C(=O)CSC(Nc1cccc(F)c1)=C(C#N)C#N,inactive,–
COc1ccccc1CNC(=O)CN1CCC(n2cnc3cc(F)ccc32)CC1,inactive,–
CCOC(=O)/C(C#N)=C/c1ccc(N2CCCCC2)cc1,79.4 µM (active),–
COc1cccc(N(CC(=O)NC2CCCC2)C(=O)CCCC(=O)Nc2ccccn2)c1,inactive,–
O=C(COc1ccc(S(=O)(=O)N2CCOCC2)cc1Cl)N1CCOCC1,inactive,–
CCCCc1nc2cc(C(=O)N3CCCCC3CCO)ccc2o1 (centres undefined),inactive,–
Cc1ccccc1C#CC1=CC(=O)CC(C)(C)C1,inactive,–
CCn1nc(C)c(CNC(=O)C2CCC(=O)N(Cc3cccc(F)c3)C2)c1C (centres undefined),inactive,–
CCO[C@@H]1OC(C(=O)N2CCOCC2)=C[C@H](C)[C@H]1CCCO,inactive,–
Cc1cc2nc3c(=O)n(Cc4ccccc4)c(=O)[nH]c3nc2cc1N,112 µM (active),–
COc1ccc(-c2[nH][nH]c(=O)c2NC(=O)c2ccc([N+](=O)[O-])cc2)cc1,inactive,–
CCCCCCc1cc2cc(-c3nnc(-c4ccccc4)o3)c(=O)oc2cc1O,44.7 µM (active),–

# — PubChem BioAssay AID720711 (National Center for Advancing Translational Sciences (NCATS), 2013)
